Screening results as filed in PubChem BioAssay.
Most compounds without a hit are left out; they make up all but 2.5% or so of the library.
TMEM16A inh – TMEM16A chloride channel inhibitors, primary screen, cell-based, HTS. Anoctamin-1 (Mus musculus), Q8BHY3. HEK293 TMEM16A/YFP iodide influx fluorescence, ionomycin. normalized B-score (activity score, 25-100; higher = stronger inhibition) at 10 µM. 1.2% of 310,000 active;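 active means ratio plate-corrected score three or more library SD toward inhibition, starting fluorescence score within five deviations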;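 further: score derived from kinetic fluorescence span divided by baseline fluorescence per well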
ANO1 activ – TMEM16A chloride channel activators or potentiators, primary screen, cell-based, HTS; AID 623877, 2012; B-score at 10 µM; Anoctamin-1 (Mus musculus), Q8BHY3; HEK293 TMEM16A/YFP-H148Q/I152L, iodide quench fluorescence; stronger effect = lower value; 0.3% of 340,000 active;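 active means fluorescence-ratio B-score plate-corrected deviation score at least 3 library SD below zero, with starting fluorescence score within 5 deviations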;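 further: channel opened by trigger with iodide after compound preincubation; score built on the fluorescence ratio of max minus min over baseline; more negative score means more quench and so TMEM16A activation or potentiation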
PKA-R2B act – activators of PKA-R2B holoenzyme, primary screen, biochemical, fluorescence polarization, Cy5-IP20, human; cAMP-dependent protein kinase catalytic subunit beta (Homo sapiens) + cAMP-dependent …; PKA-R2B holoenzyme dissociation; R2B truncated from residue 108, S112A mutant; 0% DMSO only, 100% 113 µM cGMP; activation, % at 11.4 µM; 0.079% of 340,000 active;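 active means activation above a cutoff set at the mean over all compounds plus 3 SD, cut at about 18% in these data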;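 further: higher means more holoenzyme dissociation and a rise in polarization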
CHT inh – inhibitors of human choline transporter CHT. B-score at 10 µM. 0.86% of 310,000 active. AID 488975, 2010. High affinity choline transporter 1 (Homo sapiens), Q9GZV3. CHT-expressing cells, membrane potential dye, choline response; stronger effect = lower value;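 active means B-score over 3 SD under the library average, and starting fluorescence ratio not unusually high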;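 further: choline stimulus applied at its EC90 after an EC20 pre-addition; B-score computed on integrated fluorescence ratio after choline addition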
PKA-R1A activ – activators of PKA-R1A holoenzyme, primary screen, biochemical, fluorescence polarization, Cy5-IP20, bovine R1A, mouse PKAc. AID 504707, 2011. cAMP-dependent protein kinase type I-alpha regulatory subunit (Bos taurus) + …. 0.083% of 340,000 active. activation, % at 11.4 µM. PKA-R1A dissociation; scaled: DMSO 0%, 113 µM cGMP 100%;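 active means percent activation above the mean of all tested compounds plus 3 SD, cut at about 19% in these data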;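 further: higher means more PKAc released from R1A so a rise in polarization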
CHT allo act – CHT positive allosteric modulators, primary screen, cell-based, membrane potential dye, choline EC20 | CHT-expressing cells; stronger effect = higher value; LV-AA mutant CHT in HEK293 cells | AID 488977, 2010 | High affinity choline transporter 1 (Homo sapiens), Q9GZV3 | B-score at 10 µM | 0.49% of 310,000 active;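 active means initial fluorescence not abnormally high and integrated response B-score, plate-corrected, over 3 SD above library mean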
TMEM16A reconf – TMEM16A chloride channel inhibitors, confirmation, cell-based, re-confirmation | AID 652189, 2013 | shares compounds with TMEM16A inh | HEK293 TMEM16A/YFP-H148Q, iodide quench fluorescence; ionomycin added to raise cell calcium | inhibition, % at 10 µM | 39% of 2,300 active;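 active means mean duplicate percent inhibition, scaled so buffer wells are 0 and the reference blocker 100, over three buffer SD above buffer mean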
TMEM16A Ca cntr – calcium mobilization in TMEM16A/YFP HEK293 cells, confirmation, counter-screen for TMEM16A inhibitor project. shares compounds with TMEM16A inh. Fluo4 calcium mobilization. calcium response (% of ionomycin), % at 10 µM. 2% of 2,300 active;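 active means duplicate-averaged calcium signal over 20% of the ionomycin maximum, relative to buffer baseline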;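 further: each well's signal is peak minus trough fluorescence divided by its pre-addition baseline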
YFP-HEK293 quench – iodide YFP quench changes in parental YFP-HEK293, counter-screen for TMEM16A inhibitor project, cell-based; shares compounds with TMEM16A inh; ionomycin; YFP ratio F(max-min)/F0 at 10 µM; 2,300 tested, under 10 active; AID 652233, 2013;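 active means yellow fluorescent protein signal ratio exceeding the buffer control mean by over 5 SD of those controls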;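 further: ratio is mean of duplicate wells from kinetic YFP trace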
ClC-1 inh – ClC-1 chloride channel inhibition, selectivity assay for TMEM16A inhibitor project, cell-based, voltage-dependent ClC-1; shares compounds with TMEM16A inh; CHO ClC-1-YFP, iodide influx fluorescence quench; iodide control reads 0, buffer control 100; ratio percent, % at 10 µM; 2,300 tested, under 10 active; AID 652236, 2013;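 active means duplicate-mean ratio percent above the mean of iodide-only control wells, which defines zero, plus 5 of their SD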;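 further: higher percent means stronger block of ClC-1 iodide influx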
A number is an active result; 0 = inactive; - = no result shown.

SMILES | TMEM16A inh | ANO1 activ | PKA-R2B act | CHT inh | PKA-R1A activ | CHT allo act | TMEM16A reconf | TMEM16A Ca cntr | YFP-HEK293 quench | ClC-1 inh
Cn1c(=S)c2[nH]c(SCCN3CCCC3)nc2n(C)c1=O | 0 | 0 | 0 | 0 | 0 | 0 | - | - | - | -
Cc1nc(SCc2ccc(Cl)c(Cl)c2)ncc1C(=O)O | 25 | 0 | 0 | 0 | 0 | 0 | 22% | 0 | 0 | 0
Cc1ccccc1NS(=O)(=O)c1cc(C(N)=O)ccc1C | 0 | 0 | 0 | 0 | 0 | 0 | - | - | - | -
Cc1ccc(-c2cc(-c3n[nH]c(=S)n3C)c3ccccc3n2)cc1 | 0 | 0 | 0 | 0 | 0 | 0 | - | - | - | -
COc1ccc(OC2C(=O)N(Cc3ccc4c(c3)OCO4)C2c2cccs2)cc1 (configuration not stated) | 100 | 0 | 0 | 0 | 0 | 0 | 28% | 0 | 0 | 0
CC1(C)c2cc(O)ccc2OC1N1CCOCC1 (configuration not stated) | 25 | 0 | 0 | 0 | 0 | 0 | 0 | 0 | 0 | 0
O=C(CN(Cc1ccccc1)C(=O)CCC(=O)Nc1nccs1)NCC1CCCO1 (configuration not stated) | 0 | 0 | 0 | 0 | 0 | 0 | - | - | - | -
CN1CCN(c2c(/C=N/O)c3ccccc3n2C)CC1 | 0 | 0 | 0 | 0 | 0 | 0 | - | - | - | -
COc1cccc(NC(=O)Nc2nc(-c3ccc(OC)c(OC)c3)cs2)c1 | 25 | 0 | 0 | 0 | 0 | 0 | 20% | 0 | 0 | 0
O=C(NNC(=O)c1ccccc1Cl)c1ccc(-n2cncn2)c([N+](=O)[O-])c1 | - | 0 | 0 | - | 0 | - | - | - | - | -
O=c1[nH]ncc(N2CCN(C(c3ccccc3)c3ccccc3)CC2)c1Cl | 0 | 0 | 0 | 0 | 0 | 0 | - | - | - | -
Cc1ccccc1NC(=O)CCCSc1nc2ccccc2s1 | 100 | 0 | 0 | 0 | 0 | 0 | 0 | 0 | 0 | 0
CCOc1ccccc1NS(=O)(=O)c1ccc2c(c1)N(C)CCO2 | 0 | 0 | 0 | 0 | 0 | 0 | - | - | - | -
Cc1ccc2oc(=O)n(CC(=O)OCCC(C)C)c2c1 | 0 | 0 | 0 | 0 | 0 | 0 | - | - | - | -
Cc1nnc2c3ccccc3c(-c3ccc(O)cc3)nn12 | 25 | 0 | 0 | 0 | 0 | 0 | 0 | 0 | 0 | 0
Cc1ccc(Cl)cc1N1CCN(C(=O)c2cc3c(=O)n(C)c4ccccc4c3n2C)CC1 | 100 | 0 | 0 | 0 | 0 | 0 | 29.0% | 0 | 0 | 0
Cc1cccc(NC(=S)NCCSc2ccc(Cl)cc2)c1 | 100 | 0 | 0 | 0 | 0 | 0 | 72% | 0 | 0 | 0
O=C(c1cscn1)N1CCCC(N2CCN(c3ccc(F)cc3)CC2)C1 (configuration not stated) | 0 | 0 | 0 | 0 | 0 | 0 | - | - | - | -
Cc1ccnc(Nc2nc(-c3ccc(O)c(O)c3)cs2)c1 | 25 | 0 | 0 | 0 | 0 | 0 | 0 | 0 | 0 | 0
Cc1ccc(N2C(=O)/C(=C\c3ccco3)SC2=S)cc1 | 100 | 0 | 0 | 0 | 0 | 0 | 0 | 0 | 0 | 0
COC(=O)c1ccccc1NC(=O)CNc1ccc(F)c(S(=O)(=O)N2CCOCC2)c1 | - | 0 | 0 | - | 0 | - | - | - | - | -
N#Cc1cc(N2CCCCC2)c([N+](=O)[O-])cc1C#N | 0 | 0 | 0 | 0 | 0 | 0 | - | - | - | -
COc1ccc(Cl)cc1S(=O)(=O)Nc1ccc2c(c1)n(C)c(=O)n2C | 0 | 0 | 0 | 0 | 0 | 0 | - | - | - | -
Cc1ccc(-n2nnnc2SCc2nnc(-c3ccccc3Br)o2)c(C)c1 | 100 | 0 | 0 | 0 | 0 | 0 | 0 | 0 | 0 | 0
Cc1cc(C)c(C)c(S(=O)(=O)NCc2ccncc2)c1C | 25 | 0 | 0 | 0 | 0 | 0 | 26.0% | 0 | 0 | 0
SMILES | TMEM16A inh | ANO1 activ | PKA-R2B act | CHT inh | PKA-R1A activ | CHT allo act | TMEM16A reconf | TMEM16A Ca cntr | YFP-HEK293 quench | ClC-1 inh
CC(C)(C)C1CCc2onc(C(=O)Nc3ccc(F)cc3F)c2C1 (configuration not stated) | 100 | 0 | 0 | 0 | 0 | 0 | 0 | 0 | 0 | 0
Cc1cc(C(=O)COc2ccccc2C(N)=O)c(C)n1CC1CCCO1 (configuration not stated) | 100 | 0 | 0 | 0 | 0 | 0 | 19.5% | 0 | 0 | 0
O=C(CSc1nc2ccccc2o1)Nc1ccccc1N1CCCCCC1 | 25 | 0 | 0 | 0 | 0 | 0 | 0 | 0 | 0 | 0
O=C(Nc1ccncc1)c1ccc(Cl)c(S(=O)(=O)N2CCc3ccccc32)c1 | 25 | 0 | 0 | 0 | 0 | 0 | 32% | 0 | 0 | 0
CCC(C)Sc1ccc(-c2nc3ccccn3c2NCc2ccccc2)cc1OC (configuration not stated) | - | 0 | 0 | - | 0 | - | - | - | - | -
CN(C)c1nc(Nc2ccccc2)nc(N(C)C)n1 | 0 | 0 | 0 | 0 | 0 | 0 | - | - | - | -
O=S(=O)(Cc1ccc(Cl)cc1)N1CCN(c2ncccn2)CC1 | 0 | 0 | 0 | 0 | 0 | 0 | - | - | - | -
COC(=O)C1OC(OC2CC[C@]3(C)C(CC[C@@]4(C)[C@@H]3CC=C3[C@@H]5CC(C)(C)CC[C@]5(C(=O)OC5OC(CO)C(O)C(O)C5O)CC[C@]34C)C2(C)C)C(O)C(O)C1O[C@H]1OCC(O)C(O)C1O (some centres not stated) | - | - | 0 | - | 0 | - | - | - | - | -
CCCc1ccc(OCc2ccc(C(=O)O)o2)c(OC)c1 | 0 | 0 | 0 | 0 | 0 | 0 | - | - | - | -
CSc1ccc(C(=O)C2CCCN(C(=O)CCc3c(C)nn(C)c3C)C2)cc1 (configuration not stated) | 25 | 0 | 0 | 0 | 0 | 0 | 0 | 0 | 0 | 0
Cc1ccc(NC(=O)Cc2ccccc2)c(C)c1 | 0 | - | - | 0 | - | 0 | - | - | - | -
